Screening results from PubChem BioAssay.
Rows were chosen to be rich in hits. Some 4.1% of all compounds tested hit in one or more screens of this group.
NALP1 inh: inhibitors of NALP1 inflammasome in yeast. AID 2071. inhibition, % at 10 µM. hit rate 0.61% among 280,000. S. cerevisiae NALP1/ASC/caspase-1 growth, X-gal OD620, 72 h; in the data active = inhibition mostly above about 24%, no sharp cut-off; inactive = mostly below about 32%
tim23-1 inh: inhibits growth of tim23-1 mutant yeast; inhibition, % at 20 µM; hit rate 1.3% among 330,000; AID 463212; S. cerevisiae tim23-1 growth, BacTiter-Glo luminescence, 24 h;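 active = growth inhibition of the mutant yeast at or above 50%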;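 note: temperature-sensitive mutant grown at 25 °C; plate controls were DMSO-treated mutant yeast for no effect and medium wells lacking yeast for full effect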
TIM10 inh: TIM10 yeast growth inhibition; S. cerevisiae TIM10 strain growth, BacTiter-Glo luminescence, 24 h; inhibition, % at 10 µM; hit rate 1.4% among 330,000; AID 463195;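 active = inhibition of 40% or more at the single tested concentration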;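 note: wild-type TIM10 isogenic control strain grown at permissive 25 °C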
tim10-1 inh: tim10-1 yeast growth inhibition; S. cerevisiae tim10-1 ts strain growth, BacTiter-Glo, 24 h; inhibition, % at 20 µM; hit rate 2.2% among 330,000;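 active = inhibition of at least 40%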;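 note: mutant grown at 25 °C; 0% = DMSO wells with yeast and 100% = wells holding no yeast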
NLRP3 yeast inh: inhibitors of NALP3 inflammasome in yeast. Yeast reconstituted NLRP3/ASC/caspase-1, beta-gal luminescence, 24 h. inhibition, % at 10 µM. hit rate 0.39% among 330,000. AID 2825;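 active = inhibition of 50% or more; inactive = inhibition below 50%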;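 note: plate controls were induced DMSO wells for no effect and uninduced yeast grown without galactose for full effect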
tim10-1 conf: tim10-1 yeast growth inhibition, confirmed; shares compounds with tim10-1 inh; S. cerevisiae tim10-1 ts strain growth, BacTiter-Glo, 24 h; inhibition, % at 20 µM; hit rate 56% among 7,400; AID 463213;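 active = inhibition of yeast growth at or above a set limit in either of two repeat tests at 20 µM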;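 note: tim10-1 mutant grown at permissive 25 °C to find synthetic lethal compounds; 0% = DMSO yeast wells and 100% = medium wells without yeast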
tim10 confirm: confirmation of TIM10 yeast growth inhibitors | shares compounds with TIM10 inh | S. cerevisiae tim10 strain growth, BacTiter-Glo luminescence, 24 h | inhibition, % at 10 µM | hit rate 63% among 4,600 | AID 463215;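 active = inhibition of yeast growth at or above a set limit in either of two replicates at 10 µM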;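 note: this counterscreen used the strain with wild-type TIM10; 0% = yeast with DMSO and 100% = medium wells lacking yeast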
tim23-1 confirm: tim23-1 yeast growth inhibition, confirmed. inhibition, % at 20 µM. S. cerevisiae tim23-1 growth, BacTiter-Glo luminescence, 24 h. shares compounds with tim23-1 inh. hit rate 83% among 4,400;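 active = inhibition above about 39% in either of two replicate wells at 20 µM, limit read from the data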;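 note: temperature-sensitive tim23-1 mutant grown at 25 °C; 0% = DMSO wells with yeast and 100% = medium wells without yeast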
An asterisk follows results filed as active; x = not tested or not shown.

SMILES	NALP1 inh	tim23-1 inh	TIM10 inh	tim10-1 inh	NLRP3 yeast inh	tim10-1 conf	tim23-1 confirm	others
Cc1ccc(NS(=O)(=O)c2ccc3c(c2)CC(=O)N3)cc1F	x	9	5	2	-1	x	x
COc1ccc(/C(N)=N/OC(=O)CC2CCCCC2)cc1	6	57*	66*	59*	9	64*	54*	tim10 confirm=38*
Cn1c(=O)[nH]c(=O)c2c1nc(N1CCCC1)n2CCCSc1nnnn1-c1ccccc1	17	18	-2	14	6	x	x
COc1ccc2nc(Sc3c([N+](=O)[O-])nc(C)n3Cc3ccccc3)[nH]c2c1	-8	32	33	33	-5	x	x
COc1ccc(-c2sc(Nc3ccc(F)c(F)c3F)nc2CCC(=O)NN)cc1	-11	24	7	30	8	x	x
Cc1cccc(/C=C/C(=O)c2ccc(NC3=NCCCS3)cc2)c1	62*	1	66*	54*	28	50*	x	tim10 confirm=59*
CC1c2nc3ccccc3n2C(CC(=O)NC2CC2)C(=O)N1Cc1ccccc1 (stereo unspecified)	-4	4	4	12	4	x	x
O=C(NC(=S)Nc1ccccc1N1CCOCC1)c1ccccc1F	19	57*	39	52*	10	44*	55*
O=C(CN1CCN(S(=O)(=O)c2ccc3ccccc3c2)CC1)Nc1ccc2c(c1)CCC2	34	27	53*	44*	15	46*	x	tim10 confirm=13
O=C(Nc1ncc(Cc2ccc(SC(F)F)cc2)s1)c1ccccc1	7	7	30	14	-11	x	x
O=C(NCCN1CCN(C(=O)c2ccc(F)cc2)CC1)c1ccc(F)cc1	3	7	-2	-11	5	x	x
COC(=O)/C(=C1/Oc2cc(C)oc(=O)c2S1)C(F)(F)F	-11	62*	41*	57*	46	39*	69*	tim10 confirm=41*
Cc1ccc(Cn2cc(SCC(N)=O)c3ccccc32)cc1	-22	-1	-12	-8	0	x	x
COC(=O)c1ccc2c(c1)C(C)(C)C(/C=C/c1ccccc1O)=[N+]2C	1	66*	56*	65*	45	57*	71*	tim10 confirm=53*
N#C/C(=C\c1cccnc1)C(=O)Nc1cccc(Cl)c1	-4	85*	50*	48*	10	34*	78*	tim10 confirm=24
CC1=CC(=NOC(=O)c2cccc([N+](=O)[O-])c2)C=C(C)C1=O	12	57*	20	45*	8	36*	64*
O=[N+]([O-])c1cccc(NC(=S)N2CCc3ccccc32)c1	16	51*	25	43*	33	32*	49*
CC1CN(C(=O)Nc2cccc(C(F)(F)F)c2)CC(C)O1 (stereo unspecified)	24	49	18	22	-7	x	x
Brc1ccc(-c2nc(N/N=C/c3cccnc3)c3ccccc3n2)cc1	27	81*	67*	82*	17	6	86*	tim10 confirm=56*
COc1ccc(Cc2nc3ccc(C(=O)N(C)CCc4cnn(C)c4)cc3o2)cc1OC	28	3	12	-6	7	x	x
COc1ccccc1C/C(N)=N/OC(=O)COc1ccc2ccccc2c1	0	52*	55*	48*	18	64*	77*	tim10 confirm=43*
N/C(=N\OC(=O)C1CCCCC1)c1ccc(Br)cc1	24	68*	45*	61*	8	55*	75*	tim10 confirm=66*
CN(Cc1ccccc1)c1nc(CN2CCOCC2)nc2scc(-c3ccccc3)c12	18	65*	55*	47*	-7	42*	61*	tim10 confirm=40*
Cc1[nH]n(C(N)=S)c(=O)c1N=Nc1ccc([N+](=O)[O-])cc1Cl	8	58*	23	45*	39	52*	67*
Cn1nc(-c2ccccc2)c(CO)c1Oc1ccc(F)cc1	17	24	19	16	16	x	x
SMILES	NALP1 inh	tim23-1 inh	TIM10 inh	tim10-1 inh	NLRP3 yeast inh	tim10-1 conf	tim23-1 confirm	others
CCOc1ccc(N2CC(C(=O)NC3CCCCCC3)CC2=O)cc1 (stereo unspecified)	11	21	4	17	26	x	x
Cc1cc(C)c(CN2CCC(CO)(CCOc3ccccc3)CC2)cc1C	22	-5	-11	13	22	x	x
CC1=NNC(=O)/C1=C\c1cn(-c2ccccc2)nc1-c1ccc(Cl)cc1	38	89*	89*	83*	34	71*	68*	tim10 confirm=89*
COc1ccccc1OCC(=O)Nc1ccncc1	8	-5	-2	-12	-1	x	x
O=C(Nc1ccccc1Cl)C1C2CCC3C(CCC21)C3(Cl)Cl (stereo unspecified)	33	9	2	17	14	x	x
Cc1cc(N2CCCCC2)n2nc(C)c(-c3ccccc3)c2n1	4	50*	20	43*	4	33*	47*
COc1cc(C(=O)NNC2=CC(=O)CC(C)(C)C2)cc(OC)c1OC	18	1	0	10	4	x	x
COc1cccc(/C=C/C(=O)NCc2cn3cc(Cl)ccc3n2)c1	-26	-7	12	-8	5	x	x
O=S(=O)(c1cccc(-c2n[nH]c(=S)n2C2CCCC2)c1)N1CCOCC1	-17	5	7	8	23	x	x
N#Cc1cc(-c2ccccc2)[nH]c1-c1nccc2ccccc12	4	51*	23	42*	12	18	44*
CCn1c2ccccc2c2cc(/C(C)=N/O)ccc21	-30	75*	42*	61*	14	56*	84*	tim10 confirm=45*
COC(=O)c1ccccc1NC(=S)NC(=O)c1ccccc1	8	34	37	14	5	x	x
COc1ccc(C(=O)/C=C/c2cccs2)c(OC(=O)N2CCOCC2)c1	31	51*	52*	50*	0	34*	42*	tim10 confirm=40*
Cc1ccc(NC(=O)CCSc2nnc(C)s2)cc1	-83	-14	-4	9	14	x	x
NNc1nc(-c2ccccc2)cc(-c2ccccc2)n1	0	55*	49*	43*	18	48*	56*	tim10 confirm=11
Cc1ccc(S(=O)(=O)NCc2cc(=O)n(C)c(=O)n2C)cc1C	4	7	-5	-7	9	x	x
CC(OC(=O)c1cccnc1Cl)C(=O)NCc1ccccc1 (stereo unspecified)	x	10	-3	5	-4	x	x
COc1ccccc1C(=O)N/C(=N/c1nc(C)cc(C)n1)Nc1ccccc1	9	49	17	32	23	x	x
O=C(Nc1ccccc1)C1=C[C@@H](c2ccc(Br)cc2)C[C@@H](OCCCCO)O1	-6	55*	33	43*	13	45*	54*
Cc1cc(NC(=O)COc2ccccc2)n(-c2ccccc2)n1	14	20	27	26	10	x	x
